# Data taken from PubChem BioAssay (NCATS).
# “And” between values parts separate entries of the source, which are not always exact repeats. Equal values may be shown once. Records with an inconclusive call do not appear. The source holds several records for some structures; these can differ, active in one and inactive in another. The source made the active and inactive calls. The call rests on the fitted dose curve; in most records, active means well fitted curve in the direction sought with a large enough effect; inconclusive means small, poorly fitted or top-dose-only effect, or another doubt; inactive means no such curve, though single readings can be large; an effect the other way counts as inactive or inconclusive.
# Key:
# [1] = Viability qHTS for spleen associated tyrosine kinase inhibitor (SYKi) naive MV4-11 cells (AID 1963823); further: nearly all actives have a fitted effect of over 40% in size
# Procedure, shortened: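 In this viability screen, compounds acted on SYK inhibitor naive MV4-11 cells for three days (72 hr, 37 C). Remaining viable cells were measured by CellTiter-Glo luminescence following a 10 min room-temperature development.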
# [2] = Viability qHTS for spleen associated tyrosine kinase inhibitor (SYKi) drug resistant MV4-11 cells (AID 1963824); further: nearly all actives have a fitted effect of over 35% in size
# Procedure, shortened: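 SYK-inhibitor-resistant MV4-11 AML cells were seeded at 500 per well onto compound and cultured 72 hours (37 °C, 5% CO2). CellTiter-Glo was then added, and after 10 min at room temperature, luminescence gave viability.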
# [3] = Quantitative highthroughput screen to assess conditional lethalithy of P12 Ichikawa cells grown in Human Plasma-Like Medium with dialyzed fetal bovine serum (HPLM+ds) (AID 1963879); settings: Potency: viability; further: nearly all actives have a fitted effect of over 35% in size; on Viability: series mostly up to about 46 µM
# Procedure, shortened: (§1)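 Each medium arm—HPLM with 10% dialyzed FBS, or RPMI1640 with 5 mM glucose and 10% untreated or dialyzed FBS—was screened against an 11-point, 3-fold compound titration for 48 h at 37 °C, with CellTiter-Glo luminescence as endpoint.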
# [4] = Quantitative highthroughput screen to assess conditional lethalithy of P12 Ichikawa cells grown in RPMI1640 with dialyzed fetal bovine serum (RPMI+ds) (AID 1963880); settings: Potency: P12-Ichikawa viability; further: nearly all actives have a fitted effect of over 35% in size;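 on Viability: 100% = DMSO wells and 0% = empty wells on each plate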
# Procedure, shortened: as §1
# [5] = Quantitative highthroughput screen to assess conditional lethalithy of P12 Ichikawa cells grown in RPMI1640 with untreated serum (RPMI+s) (AID 1963881); settings: Potency: viability; further: nearly all actives have a fitted effect of over 35% in size;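 on Viability: series mostly up to about 46 µM; 100% = DMSO wells and 0% = empty wells without cells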
# Procedure, shortened: as §1
# [6] = Quantitative highthroughput screen to assess conditional lethalithy of SEM cells grown in RPMI1640 with unreated serum (RPMI+s) (AID 1963883); further: nearly all actives have a fitted effect of over 35% in size;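 on Viability: 100% = DMSO wells and 0% = empty wells without cells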
# Procedure, shortened: as §1
# [7] = Cellular viability qHTS for adrenocortical cancer (ACC) cell line SW-13 (AID 1963989); settings: SW-13 ACC cells viability, CellTiter-Glo, 48 h; activity (max response): stronger effect = lower value; further: nearly all actives have a fitted effect of over 65% in size;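 on activity (max response): cells grown in serum-free medium with ITS supplement; on the % scale 0 is the no-effect control and ±100 the full control effect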
# Procedure, shortened: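 Luminescent ATP read-out (CellTiter-Glo, 20 min at room temperature) measured metabolically competent SW-13 cells after 48 h compound treatment. Final concentrations spanned up to 46 uM; bortezomib served as positive control.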
# [8] = Cellular viability qHTS for adrenocortical cancer (ACC) cell line NCI-H295R (AID 1963990); further: nearly all actives have a fitted effect of over 60% in size
# Procedure, shortened: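 IC50 and maximal efficacy derive from four-parameter logistic modelling of titration curves, with reads scaled between DMSO-only wells (0%) and doxorubicin hydrochloride (100% inhibition). Compounds spanned up to 46 uM over 48 h.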
# [9] = Quantitative highthroughput screen to assess conditional lethalithy of SEM cells grown in Human Plasma-Like Medium with dialyzed fetal bovine serum (HPLM+ds) (AID 1963882); further: nearly all actives have a fitted effect of over 35% in size; on Viability: series mostly up to about 46 µM
# Procedure, shortened: as §1
# [10] = Quantitative highthroughput screen to assess conditional lethalithy of SEM cells grown in RPMI1640 with dialyzed fetal bovine serum (RPMI+ds) (AID 1963884); further: nearly all actives have a fitted effect of over 35% in size;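 on Viability: series mostly up to about 46 µM; 100% = DMSO control wells and 0% = empty wells without cells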
# Procedure, shortened: as §1
# Potency means the concentration at half of the fitted maximal effect.
Structure (SMILES),Potency [1],Potency [2],Potency [3],Potency [4],Potency [5],Potency [6],Potency [7],Potency [8],Potency [9],Potency [10],activity (max response) [7]
O=C(Nc1ccc([N+](=O)[O-])cc1Cl)c1cc(Cl)ccc1O,920 nM (active) and 934 nM (active),1.16 µM (active) and 742 nM (active),3.72 µM (active),2.96 µM (active),2.35 µM (active),1.18 µM (active),142 nM (active) and 447 nM (active),224 nM (active) and 1 µM (active),–,–,–
CN(C)CC[C@H](CSc1ccccc1)Nc1ccc(S(=O)(=O)NC(=O)c2ccc(N3CCN(Cc4ccccc4-c4ccc(Cl)cc4)CC3)cc2)cc1[N+](=O)[O-],0.148 µM (active),0.0332 µM (active),1.48 µM (active),2.35 µM (active),2.64 µM (active),0.0935 µM (active),–,22.4 µM (active),0.059 µM (active),0.0469 µM (active),–
CN[C@@H]1CN(c2ccc3c(=O)c(C(=O)O)cn(-c4nccs4)c3n2)C[C@@H]1OC,0.407 µM (active),0.512 µM (active),14.4 µM (active),8.12 µM (active),6.45 µM (active),1.44 µM (active),–,–,6.45 µM (active),2.04 µM (active),-14.5% (inactive)
NC(=O)Nc1cc(-c2ccc(CN3CCOCC3)cc2)sc1C(N)=O,0.209 µM (active),0.468 µM (active),0.118 µM (active),0.118 µM (active),0.118 µM (active),0.118 µM (active),–,5.01 µM (active),0.132 µM (active),0.105 µM (active),-17.8% (inactive)
NC(=O)[C@H]1CCS[C@@H]2C[C@]3(CCCN3C(=O)Cc3ccc(NC(=O)COc4ccc(Cl)cc4Cl)cc3)C(=O)N12,3.26 µM (active),2.91 µM (active),0.588 µM (active),1.48 µM (active),1.17 µM (active),–,–,3.98 µM (active),–,1.86 µM (active),–
NC(=NCCCCCCN=C(N)N=C(N)Nc1ccc(Cl)cc1)N=C(N)Nc1ccc(Cl)cc1,2.35 µM (active),2.63 µM (active),inactive,–,20.9 µM (active),–,3.98 µM (active),17.8 µM (active),–,–,–
COc1cc2c(cc1Cc1cccc(Cl)c1F)c(=O)c(C(=O)O)cn2[C@H](CO)C(C)C,5.9 µM (active),7.42 µM (active),26.4 µM (active),16.6 µM (active),16.6 µM (active),–,–,25.1 µM (active),–,–,–
COc1cccc2c(NCc3ccccc3)nc(-n3c(N)nc4ccccc43)nc12,2.35 µM (active),2.91 µM (active),16.6 µM (active),18.7 µM (active),16.6 µM (active),5.9 µM (active),3.16 µM (active),5.62 µM (active),9.35 µM (active),14.8 µM (active),–
O=C(Nc1ccc(OC(F)(F)F)cc1)c1sccc1NCc1ccnc2ccccc12,5.25 µM (active) and 5.17 µM (active),4.68 µM (active) and 5.8 µM (active),0.469 µM (active),2.35 µM (active),2.35 µM (active),2.96 µM (active),–,–,2.96 µM (active),7.43 µM (active),-29.8% (inactive)
O=C(NOCC1CC1)c1ccc(F)c(F)c1Nc1ccc(I)cc1Cl,3.76 µM (active),3.35 µM (active) and 2.91 µM (active) and 2.35 µM (active),–,–,2.64 µM (active),–,10.3 µM (active) and 4.47 µM (active),3.26 µM (active) and 6.31 µM (active),7.43 µM (active),–,–
CN(C)Cc1cccc(N=C(c2ccccc2)c2c(O)[nH]c3cc(C(=O)N(C)C)ccc23)c1,2.95 µM (active),7.42 µM (active),–,–,–,7.43 µM (active),–,inactive,16.6 µM (active),10.5 µM (active),–
c1ccc(-c2oc3ncnc(NC[C@@H]4CCCO4)c3c2-c2ccccc2)cc1,9.2 µM (active),13 µM (active),–,–,–,–,–,–,inactive,–,-50.5% (inactive)
NCCCCNCCCN,5.9 µM (active),5.9 µM (active),–,23.5 µM (active),18.7 µM (active),13.2 µM (active),–,inactive,11.8 µM (active),11.8 µM (active),4.66% (inactive)
O=C(Nc1cccc(C(F)(F)F)c1)Nc1cc(S(=O)(=O)NC2CC2)ccc1-c1ccsc1,14.8 µM (active),7.42 µM (active),inactive,–,–,–,28.2 µM (active),31.6 µM (active),–,–,–
CC1(C)CCC(CN2CCN(c3ccc(C(=O)NS(=O)(=O)c4ccc(NCC5CCOCC5)c([N+](=O)[O-])c4)c(Oc4cnc5[nH]ccc5c4)c3)CC2)=C(c2ccc(Cl)cc2)C1,0.105 µM (active),10 nM (active) and 41.7 nM (active),–,–,–,0.0526 µM (active),–,inactive,0.0332 µM (active),0.0264 µM (active),-2.3% (inactive)
CC(=O)Nc1nc(C)c(-c2ccc(Cl)c(S(=O)(=O)NCCO)c2)s1,0.82 µM (active),0.92 µM (active),–,–,–,2.64 µM (active),17.8 µM (active),–,4.18 µM (active),1.66 µM (active),–

Structure (SMILES),Potency [1],Potency [2],Potency [3],Potency [4],Potency [5],Potency [6],Potency [7],Potency [8],Potency [9],Potency [10],activity (max response) [7]
C=CC(=O)Nc1cccc(Sc2nc(Nc3ccc(N4CCN(C)CC4)cc3)ncc2Cl)c1,580 nM (active) and 590 nM (active),580 nM (active) and 742 nM (active),–,–,–,–,2 µM (active),3.16 µM (active),23.5 µM (active),16.6 µM (active),–
CCn1cc(C(=O)O)c(=O)c2cc(F)c(N3CCN(C)CC3)cc21,inactive,inactive and 16.6 µM (active),–,4.69 µM (active),4.18 µM (active),inactive,–,inactive,inactive,inactive,10.8% (inactive) and 4.42% (inactive)
CN(C)CCc1c[nH]c2ccc(CS(=O)(=O)N3CCCC3)cc12,inactive,inactive,–,–,inactive,5.9 µM (active),–,inactive,inactive,14.8 µM (active),-4.49% (inactive) and 5.74% (inactive)
CCN(CC)CCCCNc1ncc2cc(-c3cc(OC)cc(OC)c3)c(NC(=O)NC(C)(C)C)nc2n1,5.8 µM (active) and 8.33 µM (active),5.8 µM (active) and 9.34 µM (active),–,–,–,16.6 µM (active),28.2 µM (active),25.1 µM (active),14.8 µM (active),–,–
CC(C)C[C@H](NC(=O)c1cc2ccccc2s1)C(=O)N1CCN(C(=O)[C@H](CO)NS(=O)(=O)c2ccc(Cl)cc2Cl)CC1,20.9 µM (active),16.6 µM (active),inactive,–,inactive,–,–,25.1 µM (active),–,–,–
CCc1cccc(CC)c1NC(=O)N1Cc2[nH]nc(NC(=O)c3ccc(N4CCN(C)CC4)cc3)c2C1,1.46 µM (active) and 1.66 µM (active),1.03 µM (active) and 1.05 µM (active),–,–,–,1.66 µM (active),–,–,4.18 µM (active),–,–
COc1cc(-c2nn(C3CCC(N4CCN(C(C)=O)CC4)CC3)c3ncnc(N)c23)ccc1NC(=O)c1cc2ccccc2n1C (configuration not stated),inactive and 2.63 µM (active),2.95 µM (active),inactive,–,–,inactive,–,inactive,inactive,inactive,-14.1% (inactive)
Oc1cc(-c2nc(-c3ccccc3)[nH]c2-c2ccncc2)ccc1Cl,6.51 µM (active),5.9 µM (active) and 3.66 µM (active),16.6 µM (active),–,–,–,17.8 µM (active),28.2 µM (active),inactive,–,–
Cc1cc(Nc2cc(CN3CCOCC3)c3nc(C)c(Cc4ccc(Cl)cc4F)n3n2)n[nH]1,146 nM (active) and 148 nM (active),259 nM (active) and 235 nM (active),–,7.43 µM (active),–,2.09 µM (active),2.51 µM (active),7.94 µM (active),1.66 µM (active),1.48 µM (active),–
CC1(C)CCC2=C(O1)c1ccccc1C(=O)C2=O,8.33 µM (active),7.42 µM (active),–,–,–,26.4 µM (active),15.8 µM (active),8.91 µM (active),26.4 µM (active),18.7 µM (active),–
Cc1ccc(C(N)=O)cc1Nc1nccc(-c2cn(C(C)C)c3cnccc23)n1,0.0231 µM (active),0.0517 µM (active),–,–,–,3.72 µM (active),8.91 µM (active),12.6 µM (active),3.32 µM (active),2.09 µM (active),–
CO[C@@H]1[C@@H](OC(N)=O)[C@@H](O)[C@H](Oc2ccc3c(O)c(NC(=O)c4ccc(O)c(CC=C(C)C)c4)c(=O)oc3c2C)OC1(C)C,inactive,inactive,–,inactive,inactive,inactive,–,inactive,inactive,inactive,15.7% (inactive) and -3.94% (inactive)
CCCS(=O)(=O)Nc1ccc(F)c(C(=O)c2c[nH]c3ncc(Cl)cc23)c1F,11.6 µM (active),11.8 µM (active),–,–,–,11.8 µM (active),–,–,9.35 µM (active),13.2 µM (active),–
Nc1ncnc2c1c(-c1cccc(OCc3ccccc3)c1)cn2C1CC(CN2CCC2)C1 (configuration not stated),0.58 µM (active),0.92 µM (active),–,inactive,inactive,–,–,inactive,–,–,–
COc1cc2ncnc(Nc3cccc(Cl)c3)c2cc1OC,4.61 µM (active) and 5.17 µM (active),4.17 µM (active) and 6.51 µM (active),4.69 µM (active),–,–,0.166 µM (active),5.62 µM (active),–,0.332 µM (active),0.372 µM (active),–
Cc1c(CN2CCN(S(C)(=O)=O)CC2)sc2c(N3CCOCC3)nc(-c3cnc(N)nc3)nc12,0.146 µM (active),0.366 µM (active),0.418 µM (active),–,–,–,0.891 µM (active),0.794 µM (active),–,–,–
